# High-throughput results (PubChem)
# IkB sig inh = suppresses IkB signaling in ABC-DLBCL reporter cells. 110,000 tested, 0.04% active. AID 445. Potency, µM (top dose mostly 57.1 µM), without a hit: top-dose IkBa stabilization activation. ABC-DLBCL IkBa-CBG/CBR dual luciferase ratio, 4 h; response scale: scaled: untreated 0%, proteasome inhibitor 100%; active = well fitted curve in the direction sought with a large enough effect in the signal ratio, not every such curve was filed as active; inconclusive = small, poorly fitted or top-dose-only effect, or a change in a side signal; the % refers to the signal ratio;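 also: potency is read from the fitted curve at half-maximal effect; the direction sought is a rising ratio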
#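 Luminescence ratio of IκBα-fused green versus native red beetle luciferase in OCI-Ly3 cells, 4 h post-doxycycline with compound; red signal alone, scaled from basal (0%) to zero light (-100%), flagged nonspecific or cytotoxic effects.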
# ERK AVP inh = vasopressin-driven ERK pathway inhibition | HEK293-V1b, vasopressin-stimulated pERK AlphaScreen | Potency, µM (series often up to 57.5 µM), without a hit: top-dose activity, negative = inhibition, most hits filed as inhibitors | 72,000 tested, 0.99% active; also: potency is read from the fitted curve at half-maximal effect; % is scaled to controls: 0 for no effect and ±100 for the full control effect; nearly all actives have a fitted effect of over 55% in size
#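 Phosphorylated ERK1/2 detected via AlphaScreen bead proximity in lysates of V1b-expressing HEK293 cells given 25 nM vasopressin for 5 min after 30 min compound exposure (37 °C). AC50 from Hill equation; basal DMSO 0%, vasopressin 100%.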
# CRE-bla Fsk = alters forskolin-stimulated CRE reporter signaling in CHO cells; CHO CRE-bla reporter (cAMP response element driving beta-lactamase), forskolin EC10, beta-lactamase ratio; Potency, µM (doses to about 38.2 µM), inactives show at the top dose activity change, negative = inhibition, actives largely listed as activators; 71,000 tested, 2.5% active; AID 662; active = well fitted activation curve with a large enough effect in the signal ratio, with a control signal flat, not every such curve was filed as active; inconclusive = small, poorly fitted or top-dose-only effect, or effect the other way, or a change in a side signal; the % refers to the signal ratio; also: potency is read from the fitted curve at half-maximal effect; % of control where 0% means no effect
#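 CRE-bla CHO cells stimulated with EC10 NKH 477 (water-soluble forskolin) and compound titrations, 3 h at 37C; beta-lactamase read with CCF4 after 2 h at room temperature. Activity from 460/530 nm emission ratio, AC50 values for positive or negative modulation.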
# Imprint erasure = inducers of genomic imprint erasure in mouse ES cells; Potency, µM (doses to about 60.7 µM), without a hit: at the top dose activity change, positive = activation, hits mostly activators; mouse ES Peg3-LacZ reporter, beta-gal luminescence, 40 h; AID 1948; 110,000 tested, 0.02% active; also: potency is read from the fitted curve at half-maximal effect
#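 Each well holds 300 Peg3LacZ-Neo (maternal) female ES cells incubated 40 h at 37C, 5% CO2. LacZ is measured by BetaGlo luminescence, with AC50 and maximum efficacy derived from dose-response curves.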
# CHO tox 24h = cytotoxicity in CRE-bla CHO cells at 24 h | 120 tested, under 10 active | CRE-bla CHO viability, ATP luminescence, 24 h | activity, negative = viability loss, % at 46.1 µM | shares compounds with CRE-bla Fsk | AID 905
# CHO via 40h = CHO cell toxicity at 40 h by ATP luminescence; CRE-bla CHO viability, ATP luminescence, 40 h; AID 906; 120 tested, under 10 active; Potency, µM, for inactives: max response, actives largely listed as inhibitors; shares compounds with CRE-bla Fsk
# CREB luc CRC = confirmation of CRE signaling potentiators in HEK293 CREB reporter cells; shares compounds with CRE-bla Fsk; HEK293 CRE-luc2P, NKH477 EC10 potentiation, luminescence, 4 h; Potency, µM (series often up to 38.3 µM), inactives show top-dose activity, positive = activation, actives largely listed as activators; 120 tested, 80% active
# * = called active by the depositor; ? = inconclusive; / = not tested or not shown; [ ] = dose if it differs, or a comment. This is one part of a sample in which hits are shown more often than they occur. Unless noted, calls follow the shape of the dose curve; as a rule, active = well fitted curve in the direction sought with a large enough effect; inconclusive = small, poorly fitted or top-dose-only effect, or another doubt; inactive = no such curve, though single readings can be large; an effect the other way counts as inactive or inconclusive.
SMILES,IkB sig inh,ERK AVP inh,CRE-bla Fsk,Imprint erasure,others
CN[C@H]1[C@H]2[C@H]3CCN2C[C@@H]1O3,-1%[11.4 µM],/,-10%,/,
O=C(O)[C@@H](O)[C@@H](O)[C@@H]1[O][Sb][O][C@@H]1CO,15%[11.4 µM],0%[11.5 µM],1%[7.6 µM],/,
C=CCN1CCc2cccc3c2[C@@H]1Cc1ccc(O)c(O)c1-3,25%,?,-7%,/,
NC(N)=Nc1ccc2[nH]c3c(c2c1)C[C@]1(O)[C@@H]2Cc4ccc(O)c5c4[C@]1(CCN2CC1CC1)[C@H]3O5,0%,?,-1%,/,
CCCCn1c(O)c(C(CC)=NCCc2ccccc2)c(=O)[nH]c1=O,?,?,10µM*,-11%,
CCc1ccc(OCCCN=C(C)c2c(O)n(C)c(=O)n(C)c2=O)cc1,?,?,-16%,-20%,
COc1ccc(N=C(C)c2c(O)n(C)c(=O)n(C)c2=O)c(OC)c1,-1%,-17%,?,-18%,CHO tox 24h=-3;CHO via 40h=-13%;CREB luc CRC=13µM*
O=C1C=C2C(=CCOC2O)O1 (stereo not drawn),/,32µM*,/,-39%,
Cn1c(O)c(C=NCCOc2ccc(Cl)cc2)c(=O)n(C)c1=O,4%,9%,10µM*,-9%,CHO tox 24h=1;CHO via 40h=-13%;CREB luc CRC=13µM*
O=S(=O)(NCCO)c1cc[c]([Sb](=[O])([OH])[OH])cc1,0%[11.4 µM],1%[11.5 µM],-14%[7.6 µM],/,
O=C1C=CC(=O)c2c1ccc1c2ccc2ccccc21,?,13µM*,5%[17.1 µM],-38%[16.8 µM],
